Screening data deposited in PubChem BioAssay by National Center for Advancing Translational Sciences (NCATS).
Hits are enriched below; roughly 5.8% of the tested compounds scored in any of these assays.
KB-3-1 tox: qHTS assay for MDR1-selective chemotherapeutics: Primary screen using the parental adenocarcinoma cell KB-3-1; KB-3-1 viability, CellTiter-Glo ATP luminescence, 72 h; Potency, µM (highest dose often 46.1 µM), hits mostly cytotoxic; 400,000 compounds, 1.4% hits; AID 1347075, 2019; further: on the % scale 0 is the no-effect control and ±100 the full control effect; nearly all actives have a fitted effect of over 60% in size
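Screening of KB-3-1 cells (DMEM, 10% FBS, phenol-red free) ran from lowest to highest compound concentration; after 72 h at 37 °C viability was read luminescently and curves fitted.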
KB-V1 cytotox: qHTS assay for MDR1-selective chemotherapeutics: Primary screen using the drug-selected MDR subline cells KB-V1; AID 1347076, 2019; Potency, µM (doses to about 46.1 µM), most hits filed as cytotoxic; 400,000 compounds, 3.4% hits; KB-V1 MDR cells viability, CellTiter-Glo, 72 h; further: on the % scale 0 is the no-effect control and ±100 the full control effect; nearly all actives have a fitted effect of over 60% in size
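Cytotoxicity toward P-gp-expressing KB-V1 cells was determined as loss of CellTiter-Glo luminescence after 72 h at 37 degrees C. Compounds were tested in quantitative HTS format across a concentration range, with curves fitted to normalized data.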
MCF10A rerep: A quantitative high throughput screen for small molecules that induce DNA re-replication in MCF 10a normal breast cells | 350,000 compounds, 2.9% hits | MCF 10A DNA re-replication, Hoechst nuclear intensity, 48 h | AID 624296, 2012 | Potency, µM (doses to about 46.1 µM), without a hit: top-dose activity, positive = re-replication, most hits filed as activators; further: % of control where 0% means no effect; nearly all actives have a fitted effect of over 50% in size
PINK1 expr mod: A Quantitative High throughput Screen to Identify Chemical Modulators of PINK1 Expression | Potency, µM (doses to about 76.6 µM), without a hit: at the highest dose activation (PINK1 increase), most hits filed as activators | AID 624263, 2012 | 410,000 compounds, 0.2% hits | PINK1 immunofluorescence, high-content cytometry, 24 h; active means well fitted activation curve with a large enough effect; inconclusive means small, poorly fitted or top-dose-only effect; cell line not stated here; further: % of control where 0% means no effect; nearly all actives have a fitted effect of over 65% in size
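Measures PINK1 amount and localization on or inside mitochondria by immunofluorescence. Stable cells get compounds at 5 concentrations for 24 hours before fixation and staining; CCCP controls included.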
SW480 rereplic: A quantitative high throughput screen for small molecules that induce DNA re-replication in SW480 colon adenocarcinoma cells; SW480 DNA re-replication, Hoechst DNA content imaging, 48 h; Potency, µM (series often up to 46.1 µM), without a hit: at the highest dose re-replication activation, usual class: activators; 340,000 compounds, 1.8% hits; AID 624297, 2012; further: % of control where 0% means no effect; nearly all actives have a fitted effect of over 55% in size
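Compounds, transferred as 23 nL by pin tool, were incubated with cells for 48 hr; DNA content per nucleus was then quantified by Hoechst staining and fluorescence plate imaging.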
ALOX12 inh: Primary qHTS assay for inhibitors of human arachidonate 12S-lipoxygenase (ALOX12): Round 2 | purified 12hLO, xylenol orange hydroperoxide absorbance | Potency, µM (doses to about 108 µM), without a hit: at the highest dose activity change, negative = inhibition, actives largely listed as inhibitors | 580,000 compounds, 1.1% hits; further: on the % scale 0 is the no-effect control and ±100 the full control effect
Target sequence (P18054 whole entry, looked up): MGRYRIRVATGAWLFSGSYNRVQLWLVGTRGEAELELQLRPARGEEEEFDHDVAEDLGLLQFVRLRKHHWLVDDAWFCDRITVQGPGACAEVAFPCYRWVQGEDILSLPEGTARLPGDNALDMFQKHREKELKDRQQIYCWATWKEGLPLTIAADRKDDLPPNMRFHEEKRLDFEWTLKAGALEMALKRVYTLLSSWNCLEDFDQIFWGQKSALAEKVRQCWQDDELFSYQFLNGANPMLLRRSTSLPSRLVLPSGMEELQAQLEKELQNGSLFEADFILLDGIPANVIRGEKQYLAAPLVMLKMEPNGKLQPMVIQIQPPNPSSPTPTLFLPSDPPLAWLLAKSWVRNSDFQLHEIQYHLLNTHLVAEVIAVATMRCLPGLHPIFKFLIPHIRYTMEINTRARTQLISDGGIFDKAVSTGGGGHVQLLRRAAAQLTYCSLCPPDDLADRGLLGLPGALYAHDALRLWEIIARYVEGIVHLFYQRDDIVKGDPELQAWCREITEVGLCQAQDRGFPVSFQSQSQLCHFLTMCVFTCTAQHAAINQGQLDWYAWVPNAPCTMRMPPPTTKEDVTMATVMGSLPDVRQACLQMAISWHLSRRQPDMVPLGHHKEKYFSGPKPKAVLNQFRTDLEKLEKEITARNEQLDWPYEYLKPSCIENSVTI
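Purified human 12hLO (150 nM final) in 25 mM Hepes, 0.01% Triton X-100, pH 7.0 was preincubated 15 min at room temperature with compound. Then 40 uM arachidonic acid was added, 30 min. Hydroperoxide was read by Fe-XO absorbance ratio 573/405 nm.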
Active calls of the source: *; i = inactive; ? = inconclusive; . = not tested or not shown; [ ] = another dose, or the depositor's remark. Unless noted, the call rests on the fitted dose curve; in most records, active means well fitted curve in the direction sought with a large enough effect; inconclusive means small, poorly fitted or top-dose-only effect, or another doubt; inactive means no such curve, though single readings can be large; an effect the other way counts as inactive or inconclusive. Potency means the concentration at half of the fitted maximal effect.

SMILES	KB-3-1 tox	KB-V1 cytotox	MCF10A rerep	PINK1 expr mod	SW480 rereplic	ALOX12 inh
Cc1c(C(=O)Nc2ccccc2Cl)sc2ncnc(N(C)C3CCCCC3)c12	i	i	.	0.3%	.	0.1%
CS(=O)(=O)c1ccc(C(=O)NCCN2C(=O)S/C(=C\c3cccnc3)C2=O)cc1[N+](=O)[O-]	?	i	13µM*	-2.0%	2.06µM*	0.0%
Cc1nc2ccccc2c(C)c1CC(=O)NCC(C)C	.	.	.	.	.	-2.0%
CC(C)(C)OC(=O)NC(CN)c1ccccc1Cl (centres undefined)	.	.	.	.	.	20.1%[12.5 µM]
O=C(NC(=S)Nc1ccccc1N1CCCCC1)c1ccco1	?	?	?	3.5%	-2.3%	?
CCn1c(C)cc(C(=O)COC(=O)c2ccccc2[N+](=O)[O-])c1C	i	25.9µM*	-6.7%	-0.2%	-4.4%	.
Cc1cccc(Cn2c(Sc3nncn3C)nc3c2c(=O)[nH]c(=O)n3C)c1	.	.	.	.	.	14.3%
COc1ccc(/C=N/Nc2cc(C)nc3c(C)cccc23)cc1	?	i	18.4µM*	-1.9%	25.9µM*	?
CCn1c(-c2ccc(F)cc2)n[nH]c1=S	?	i	-1.2%	-0.4%	1.1%	?
CNC(=O)OCc1nc(SSC(C)(C)C)n(C)c1COC(=O)NC	?	i	2.91µM*	-5.8%	4.11µM*	5.3%
CCOC(=O)c1c(-c2ccccc2)csc1NC(=O)/C(C#N)=C/c1ccc(O)c(OC)c1	i	i	20.6µM*	15.2%	?	?
CNC(=S)N1N=C(c2ccc(OC)cc2)CC1c1ccccc1Cl (centres undefined)	i	i	14.2%	-0.8%	-12.4%	11.2%
COCCCNC(=O)c1nc(-c2ccc3[nH]ccc3c2)no1	.	.	.	.	.	-39.3%
Cc1ccc(/C=N\NC(=O)c2cccnc2)s1	.	.	.	.	.	0.0%
Cc1cc(F)ccc1S(=O)(=O)Nc1ccccc1C(=O)Nc1ccccc1-c1nc2ccccc2[nH]1	?	18.4µM*	3.66µM*	44.7µM*	?	.
CCn1c(SCC(=O)N2CCN(c3ccccc3)CC2)nnc1-c1cc2cc(Cl)ccc2o1	i	i	-0.9%	11.2µM*	-8.2%	22.4%
CCN(c1ccccc1)S(=O)(=O)c1cc(C(=O)Nc2cccc(Cl)c2)ccc1F	?	20.6µM*	?	10.8%	?	13.1%
CCc1ccc(CNC(=O)c2cc3c(s2)-c2ccccc2OC3)cc1	14.6µM*	?	.	8.1%	.	-2.0%
Cc1nnc2ccc(-c3cccc(NS(=O)(=O)c4ccccc4Cl)c3)nn12	?	i	?	5.3%	-8.3%	-2.0%
CCOC(=O)C(=O)c1csc(NC(=O)CCSc2ccc(C)cc2)n1	i	i	0.581µM*	7.2%	3.0%	37.9%
COC(=O)CCCNC(=O)c1ccc(C(F)(F)F)cc1	.	.	.	.	.	13.0%
Cc1sc2cc(C(=O)NCC3CC3)[nH]c2c1CN1CCCCC1	.	.	.	.	.	19.6%
COc1cc2c(cc1NC(=O)CN(C)Cc1ccc(OC)c(OC)c1)oc1ccccc12	?	?	9.2µM*	5.1%	18.4µM*	-2.1%
O=C(O)c1cn(-c2ccccc2)nc1-c1ccc(F)cc1	i	i	13µM*	-0.1%	105.9%	0.4%
COc1cccc(NC(=S)NC(Cc2ccccc2)c2ccccc2)c1 (centres undefined)	i	?	.	?	.	39.8µM*
SMILES	KB-3-1 tox	KB-V1 cytotox	MCF10A rerep	PINK1 expr mod	SW480 rereplic	ALOX12 inh
O=C1CSC(c2cn(-c3ccccc3)nc2-c2cc3ccccc3o2)N1Cc1ccccc1 (centres undefined)	i	i	16.2%	3.1%	15.1%	0.0%
COc1cc(OC)cc(C(=O)Nc2sc3c(c2C(N)=O)CCC3)c1	i	i	0.581µM*	0.9%	?	?
COc1ccc(Cl)cc1Nc1nc2ccc(C)cc2n2cnnc12	i	i	8.2µM*	8.6%	-9.6%	1.9%
Clc1ccc(-c2csc(NC3CC3)n2)cc1	.	.	.	.	.	8.91µM*
N#CC1=C(N)Oc2cc3ccccc3cc2C1c1cccs1 (centres undefined)	10µM*	i	?	5.8%	?	?
Cc1cccnc1NC(=O)CSc1ncnc2sc(C)c(C)c12	i	14.6µM*	10.0%	-2.4%	-5.0%	-11.8%
Clc1ccccc1-c1nnc2sc(-c3ccc(Br)o3)nn12	i	i	?	-6.1%	19.4%	-4.1%
CCOc1ccccc1C(=O)NC1CCNCC1	i	?	3.6%	0.0%	-5.5%	-4.1%
CCNS(=O)(=O)c1ccc(NC(=O)c2cccc(NC(=O)C(CC)CC)c2)cc1	.	.	.	.	.	-13.3%
COc1cccc(C(=O)N2CCc3nc(-c4ccccc4)nc(-c4ccc(Cl)cc4)c3C2)c1	.	.	.	.	.	5.1%
COc1cccc(S(=O)(=O)NCC(=O)Nc2ccc(C(C)(C)C)cc2)c1	i	16.4µM*	0.9%	4.3%	-4.6%	-3.1%
Cc1ccccc1N1CCN(Cc2ccc(Br)o2)CC1	i	?	12.8%	12.4%	-3.5%	?
O=C1N/C(=N\N=C\c2cccs2)SC1Cc1cccc(Cl)c1Cl (centres undefined)	5.17µM*	?	1.46µM*	10.3%	7.31µM*	24.4%
O=C1C(N2CCOCC2)=Cc2cccc3cccc1c23	i	16.4µM*	.	-0.6%	.	?
Cc1cccc(Nc2nnc(Cc3ccccc3)c(=O)[nH]2)c1	.	.	.	.	.	-9.9%
